Molecules are shown by their SMILES.

The values that follow come from PubChem BioAssay.

Chain of Torsin-1A (Homo sapiens) (O14656 whole entry, looked up): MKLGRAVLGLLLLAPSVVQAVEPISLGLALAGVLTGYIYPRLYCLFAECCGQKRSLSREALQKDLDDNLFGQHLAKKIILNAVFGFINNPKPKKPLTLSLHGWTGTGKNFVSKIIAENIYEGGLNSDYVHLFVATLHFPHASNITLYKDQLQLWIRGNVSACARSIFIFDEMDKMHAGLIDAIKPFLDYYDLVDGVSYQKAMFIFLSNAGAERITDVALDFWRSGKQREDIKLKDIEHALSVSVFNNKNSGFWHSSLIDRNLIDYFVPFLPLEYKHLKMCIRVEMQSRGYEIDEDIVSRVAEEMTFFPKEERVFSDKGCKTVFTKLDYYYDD

This assay has as its target Torsin-1A (Homo sapiens) (UniProt O14656). The assay can be described thus: small-molecule binders of mutant TOR1A in lysate, primary screen, cell lysate, small-molecule microarray, COS7 lysate, 635/667 nm fluorescence (AID 1150).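 Also: score pools 667 nm emission and signal to noise measuring lysate protein binding.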 The conditions noted are these: COS7 hTOR1A mutant lysate, 635 nm fluorescence, higher = more signal.
`C=CC[C@]1(C(=O)O)N=C(c2ccc(OCCCO)cc2)O[C@H]1c1ccccc1CN=[N+]=[N-]`: the composite z-score worked out at 0.416.
`C[N+](C)(C)CCCCNC(=O)[C@H]1C[C@H]2C(=O)N3CCC[C@H]3C(=O)N2[C@H]1c1ccc(O)cc1` yielded a composite z-score of 1.66.
Consider `[N-]=[N+]=NCc1ccccc1[C@@H]1OC(c2ccc(OCCCO)cc2)=N[C@]1(Cc1ccccc1)C(=O)O`, for which the composite z-score was determined as 0.786.
`CN(C)CCCN1C(=O)[C@@]2(c3ccc([N+](=O)[O-])cc3)CC(=O)N(C3CCCCC3)[C@@H]2c2ccc(CO)cc21` displayed a composite z-score of -0.288.
Next, `CCOC1=C2C(c3ccc(C)cc3)N(S(=O)(=O)c3ccc(C)cc3)CC2n2c(=O)n(-c3ccccc3)c(=O)n2C1` (stereo unspecified): 0.254.
For `O=C1c2ccccc2[C@](Cc2ccccc2I)(C(=O)O)[C@H](c2ccc(CO)cc2)N1Cc1ccccc1C(F)(F)F`, the composite z-score is -0.203.
Consider `CCCCCCCCCCC(O)C1C=CC2C(=O)N(c3ccccc3)C(=O)C2N1Nc1ccc([N+](=O)[O-])cc1` (stereo unspecified), for which the composite z-score came out at 0.227.
To `CCOC(=O)C1=CC[C@@H](c2cccc(Cl)c2)N(S(=O)(=O)c2ccc(C)cc2)[C@H]1c1ccc(C#N)cc1` belongs 0.788.
Molecule `CCCCCCC#C[Si](O[C@H](c1ccccc1)c1cn([C@H](C)c2ccccc2)nn1)(C(C)C)C(C)C` had a composite z-score of 1.26.
As to `O=C(NCC(F)(F)F)[C@@H]1c2ccccc2C(=O)N(Cc2ccccc2)[C@H]1c1ccc(CO)cc1`, the composite z-score amounted to 0.0036.
Next, `O=C1OCC=C[C@H]2OC34C=CCN(c5ccc(Cl)cc5)C(=O)[C@H]3N(CCCO)C(=O)[C@@H]4[C@@H]12` (stereo partly specified): -2.06; `CCOC(=O)N1C(c2ccc(OCCCO)cc2)=NC(C(=O)OC)N1C(=O)OCC` (stereo unspecified): 0.36.
With `Cc1ccc(S[C@]2(C(=O)NCC(F)(F)F)CC(=O)N(C3Cc4ccccc4C3)[C@@H]2c2ccc(CO)cc2I)cc1`, the composite z-score was -0.248.
For `[N-]=[N+]=Nc1ccccc1C[C@]1(C(=O)N2CCCCC2)N=C(c2ccc(OCCCO)cc2)O[C@H]1c1ccccc1N=[N+]=[N-]`, the composite z-score is 0.951.
Molecule `C=CCNC(=O)[C@H]1[C@@H]2C(=O)O[C@@H](c3ccccc3)[C@@H](c3ccccc3)N2[C@@H](c2ccc(O)cc2)[C@]12C(=O)Nc1ccc(C#Cc3ccc(OC)cc3)cc12` displayed a composite z-score of 0.117.
As for `[N-]=[N+]=NCc1ccccc1C[C@]1(C(=O)NCc2ccccc2)COC(c2ccc(OCCCO)cc2)=N1`, the composite z-score stood at 0.784.
Consider `O=C1OCC=C[C@H]2OC34C=CCN(CCN5CCOCC5)C(=O)[C@H]3N(CCCCCCO)C(=O)[C@@H]4[C@@H]12` (stereo partly specified), for which the composite z-score is -0.0406.
In turn, `[N-]=[N+]=Nc1ccccc1[C@H]1OC(c2ccc(OCCCO)cc2)=N[C@@]1(CCS(=O)(=O)c1ccccc1)C(=O)N1CCOCC1` registered a composite z-score of 0.923.
Turning to `COC(=O)[C@@]1(Cc2ccccc2)[C@H]2c3cc(C(=O)N(C)C)n(Cc4cc(F)c(F)c(F)c4)c3C[C@H]2CN1C(=O)c1ccccc1`, the composite z-score was 0.12.
As to `O=C1O[C@H](c2ccccc2)[C@H](c2ccccc2)N2[C@H]1[C@@H](C(=O)N1CCCCCCC1)[C@]1(C(=O)Nc3ccc(C#CC4=CCCCC4)cc31)[C@H]2c1ccc(O)cc1`, the composite z-score turned out to be 3.82.
In the case of `[N-]=[N+]=NCc1ccccc1C[C@]1(C(N)=O)N=C(c2ccc(OCCCO)cc2)O[C@H]1c1ccccc1N=[N+]=[N-]`, the composite z-score is 0.652.
Next, `C=CCOC(=O)[C@H]1[C@@H]2C(=O)O[C@@H](c3ccccc3)[C@@H](c3ccccc3)N2[C@@H](c2ccc(OCCOC(=O)[C@H]3C[C@H]4C(=O)N[C@@H](CCCC[N+](C)(C)C)C(=O)N4[C@H]3c3ccc(O)cc3)cc2)[C@]12C(=O)Nc1ccccc12`: 0.846; `CC(C)NC(=O)[C@@]1(c2ccc([N+](=O)[O-])cc2)CC(=O)N(C(C)C)[C@@H]1c1ccc(CO)cc1`: 1.28.
`COc1ccc([Si](C)(C)[C@@H]2[C@@H](CCn3cc([C@H](O)c4ccccc4)nn3)O[C@]3(C(=O)N(C)c4ccccc43)[C@H]2C)cc1`: the composite z-score was -0.0593.
As to `COCCOC(=O)N1C(=O)[C@@]2(c3cc(C#CC4=CCCCC4)ccc31)[C@H](C(=O)N1CCN(c3ncccn3)CC1)[C@H]1C(=O)O[C@H](c3ccccc3)[C@H](c3ccccc3)N1[C@@H]2c1ccc(OCCO)cc1`, the composite z-score stood at 0.606.
On to `C=CCOC(=O)[C@@H]1[C@H]2C(=O)O[C@H](c3ccccc3)[C@H](c3ccccc3)N2[C@H](c2ccc(OCCOC(=O)[C@H]3C[C@H]4C(=O)N[C@@H](CC(C)C)C(=O)N4[C@H]3c3cccc(OCCO)c3)cc2)[C@@]12C(=O)Nc1ccc(I)cc12`, for which the composite z-score was 1.15.
With `CC(C)N1C(=O)c2ccccc2[C@](C)(C(=O)NCCCN(C)C)[C@@H]1c1ccc(CO)cc1`, the composite z-score came out at 3.56.
The molecule `CC(=O)NCCCC[C@@H]1NC(=O)[C@@H]2C[C@H](C(=O)NCCCCCC[N+](C)(C)C)[C@H](c3cccc(OCCO)c3)N2C1=O` showed a composite z-score of 1.43.
Consider `CCCCN1CC=CC23O[C@@H]4C=CCCOC(=O)C4[C@H]2C(=O)N(CCCO)[C@@H]3C1=O` (stereo partly specified), for which the composite z-score was -0.954.
`C=CCC(OC(C)=O)[C@@H]1[C@@H](N(Cc2cc3ccccc3o2)C(=O)c2cccc3ccccc23)c2cc(OCCCO)ccc2N1C(=O)Cc1ccc(OC)cc1` (stereo partly specified) displayed a composite z-score of 0.138.
Regarding `C=CCN1C(=O)[C@]2(COC(c3ccc(OCCCO)cc3)=N2)Cc2ccccc21`, the composite z-score came out at 0.277.
To `C=C[C@H](C)[C@H](OC(=O)Nc1ccc(OC)cc1)c1ccc(O)c2ccccc12` belongs 0.16.
As to `COc1ccccc1CN1C(=O)c2ccccc2[C@](Cc2ccccc2I)(C(=O)NC2CC2)[C@@H]1c1ccc(CO)cc1`, the composite z-score is 0.71.
Consider `C=CC[C@@]1(C(N)=O)N=C(c2ccc(OCCCO)cc2)O[C@@H]1c1ccccc1N=[N+]=[N-]`, for which the composite z-score was 0.705.
To `CCN(CC)c1ccc(N2CC=CC34O[C@@H]5C=CCOC(=O)[C@@H]5[C@H]3C(=O)N(CCCCCO)[C@@H]4C2=O)cc1` (stereo partly specified) belongs 1.06; to `COCCOC(=O)N1C(=O)[C@@]2(c3cc(C#CCC(C(=O)OC)C(=O)OC)ccc31)[C@H](c1ccc(OCCO)cc1)N1[C@H](c3ccccc3)[C@H](c3ccccc3)OC(=O)[C@H]1[C@@H]2C(=O)NC[C@H](O)c1ccccc1`, 1.18.
